In publication PMC10726135, “HNF4α isoforms regulate the circadian balance between carbohydrate and lipid metabolism in the liver” one finds binding signal data, which are given here for 44 sequences.

The full ranking holds about 18,000 sequences; the median of “log2 normalized intensity” is about 0.39, and the highest 2% start at about 6.6. Only a selection was taken, and the highest values are over-represented in it overall.

The target of the assay is T1, HNF4alpha2 (COS-7 nuclear extract) (Homo sapiens, UniProt P41235 1-474).
T1 sequence: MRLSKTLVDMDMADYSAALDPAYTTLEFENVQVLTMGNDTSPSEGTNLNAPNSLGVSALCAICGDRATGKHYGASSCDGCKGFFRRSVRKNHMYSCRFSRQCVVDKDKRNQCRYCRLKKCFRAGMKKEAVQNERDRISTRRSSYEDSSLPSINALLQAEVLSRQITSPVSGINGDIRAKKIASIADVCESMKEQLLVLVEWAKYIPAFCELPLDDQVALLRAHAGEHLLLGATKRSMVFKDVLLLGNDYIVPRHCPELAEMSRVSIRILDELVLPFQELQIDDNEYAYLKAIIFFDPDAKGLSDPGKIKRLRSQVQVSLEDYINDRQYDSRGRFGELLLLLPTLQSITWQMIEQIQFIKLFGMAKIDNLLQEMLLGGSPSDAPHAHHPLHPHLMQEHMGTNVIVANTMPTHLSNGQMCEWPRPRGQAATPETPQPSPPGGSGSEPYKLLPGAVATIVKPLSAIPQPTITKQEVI
Kind of assay: protein-binding microarray; COS-7 nuclear extract on double-stranded Agilent 4x180k PBM; binding buffer, salt, pH and temperature not given in the material; high values mean tight binding. The settings on record: chain copies: 2; label: 3' end of strand 1 on the slide; dsDNA, one strand shown. Summed up: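 The binding signal is Agilent software's gProcessedSignal after background correction and normalization. Arrays were a custom Agilent SurePrint G3 4x180k design of double-stranded ~60-nt oligonucleotides with ~44,000 test sequences in quadruplicate, probed with nuclear extracts of COS-7 cells transiently expressing a human HNF4α isoform. Scans were made at 2-µm resolution on an Agilent G2565CA scanner.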
For “TCTTATGTCCCTCCTGACCTTTGGACTTGAGCCTAGGGAGATTAGAGTATCGGTCGA”, the binding signal was determined as 10.3 log2 normalized intensity.

As to “TATCTGGTTCAAAGGTCATTTCTGCTTGCAGCCTAGGGAGATTAGAGTATCGGTCGA”, the binding signal came to 5.75 log2 normalized intensity.

“GGGCCATGACCTTTACCCCCATTTGGTAATGCCTAGGGAGATTAGAGTATCGGTCGA”: the binding signal was 6.29 log2 normalized intensity.

Consider “GTGACCTTTGCTCCAGTTCCCAATAAGTTGGCCTAGGGAGATTAGAGTATCGGTCGA”, for which the binding signal was determined as 4.19 log2 normalized intensity.

For “TGGATGGGGGAGGGGACTTCGCTGGAGGTGGCCTAGGGAGATTAGAGTATCGGTCGA”, the binding signal worked out at -0.382 log2 normalized intensity.

On to “TGCCTTATCTGGTTCAAAGGTCATTTCTGCGCCTAGGGAGATTAGAGTATCGGTCGA”, for which the binding signal was found to be 6.58 log2 normalized intensity.

For the sequence “CTGAATGGAATGAAGATACTGGATAACCTTGCCTAGGGAGATTAGAGTATCGGTCGA”, the binding signal worked out at 0.695 log2 normalized intensity.

Turning to “CCCGCAGTGAGGGACAAGGCTGTCCCCCATGCCTAGGGAGATTAGAGTATCGGTCGA”, the binding signal is 1.6 log2 normalized intensity.

As to “TTGTTTTTGCTTGGAATGCCCTTATCTCATGCCTAGGGAGATTAGAGTATCGGTCGA”, the binding signal stood at 2.32 log2 normalized intensity.

Take “AAGATGGGCATTAGGTGGACAGGGGTGTGTGCCTAGGGAGATTAGAGTATCGGTCGA”: the binding signal was found to be 1.78 log2 normalized intensity.

For “TTCTCTGTGACCTTTGGAAGGTGGGGGAGGGCCTAGGGAGATTAGAGTATCGGTCGA”, the binding signal is 4.13 log2 normalized intensity.

Turning to “GTTAGGAAACACTCTGTTTGTAAAGTCTACGCCTAGGGAGATTAGAGTATCGGTCGA”, the binding signal is 0.577 log2 normalized intensity.

As to “AGTCATGTCTTCATGCTTTCAGCCTCTCTGGCCTAGGGAGATTAGAGTATCGGTCGA”, the binding signal is 0.358 log2 normalized intensity.

With “ATGACCCAAACTTCACAAAAATGAGTGCAAGCCTAGGGAGATTAGAGTATCGGTCGA”, the binding signal turned out to be -0.838 log2 normalized intensity.

Take “CACAAGCTGGGTCAACATCAGCCCTCCTAGGCCTAGGGAGATTAGAGTATCGGTCGA”: the binding signal is 1.49 log2 normalized intensity.

Regarding “CTCTCTTTCTTCCCCCACTCCAAGTTCCTTGCCTAGGGAGATTAGAGTATCGGTCGA”, the binding signal is 4.22 log2 normalized intensity.

For “AGACCCTTATCAGTAGTTCTCCTTTCTGCCGCCTAGGGAGATTAGAGTATCGGTCGA”, the binding signal was found to be 1.39 log2 normalized intensity.

For “CCATTTTGGACTTTGACCTCCAAAATTATAGCCTAGGGAGATTAGAGTATCGGTCGA”, the binding signal turned out to be 10.4 log2 normalized intensity.

Consider “TCACACACACACACACACACACCCCACACAGCCTAGGGAGATTAGAGTATCGGTCGA”, for which the binding signal is 1.75 log2 normalized intensity.

Regarding “CTGGGGCCACCCTCCTCTCTGGGTCAAAGGGCCTAGGGAGATTAGAGTATCGGTCGA”, the binding signal was 4.74 log2 normalized intensity.

With “CCCAGGGACTTTGGCCTTACTTGGCCTGTTGCCTAGGGAGATTAGAGTATCGGTCGA”, the binding signal was found to be 2.62 log2 normalized intensity.

On to “GTGCTGACCTCCTGTCTCATCCTGTGACCAGCCTAGGGAGATTAGAGTATCGGTCGA”, for which the binding signal is 1.42 log2 normalized intensity.

For “TTTATGACCTTTGACTGCAGAAGATAAGAAGCCTAGGGAGATTAGAGTATCGGTCGA”, the binding signal is 3.94 log2 normalized intensity.

Regarding “AAGCCCTTCTTCTGGAGCCTCAGTAAGTTTGCCTAGGGAGATTAGAGTATCGGTCGA”, the binding signal stood at 0.629 log2 normalized intensity.

As for “TGAGATAGGTACTATTATTAGAGTCCCTTTGCCTAGGGAGATTAGAGTATCGGTCGA”, the binding signal was found to be 1.01 log2 normalized intensity.

As to “CACTGAGATAAAAATGGCCAAAGGTTGCCAGCCTAGGGAGATTAGAGTATCGGTCGA”, the binding signal is 2.09 log2 normalized intensity.

As for “TTAGCTATTTGACCTTCGGCCTCAATTATAGCCTAGGGAGATTAGAGTATCGGTCGA”, the binding signal was 6.43 log2 normalized intensity.

Take “GTTAAGTGAGTGGACTTTGGTCCTGGTCAGGCCTAGGGAGATTAGAGTATCGGTCGA”: the binding signal was found to be 6.52 log2 normalized intensity.

For “GGCCAGATAAAGCAGGTTGTACCTTGACCCGCCTAGGGAGATTAGAGTATCGGTCGA”, the binding signal is 8.92 log2 normalized intensity.

In the case of “TTGGACTTTGACCTCCAAAATTATAAGTCAGCCTAGGGAGATTAGAGTATCGGTCGA”, the binding signal was 8.25 log2 normalized intensity.

In the case of “GACTCATCTCCAAACGAGACTTTGGACTTTGCCTAGGGAGATTAGAGTATCGGTCGA”, the binding signal stood at 8.97 log2 normalized intensity.

Regarding “CCTCCAGGGAGGGGAGAGGGGGTTAAAGGTGCCTAGGGAGATTAGAGTATCGGTCGA”, the binding signal turned out to be 1.22 log2 normalized intensity.

As for “CTTTAGCACCTTCATCCAAAGATGACCTTTGCCTAGGGAGATTAGAGTATCGGTCGA”, the binding signal stood at 7.62 log2 normalized intensity.

For “GGTGAGGGTGAGGGTGAGGGTTAGGGGTTAGCCTAGGGAGATTAGAGTATCGGTCGA”, the binding signal worked out at -0.0851 log2 normalized intensity.

Turning to “AGCCTCTCACAGTAGCCCAGGTCCTTTGGTGCCTAGGGAGATTAGAGTATCGGTCGA”, the binding signal was found to be 0.178 log2 normalized intensity.

Consider “TCCAGCATTCTTTTCCCCATACCAGGCAGTGCCTAGGGAGATTAGAGTATCGGTCGA”, for which the binding signal worked out at 2.37 log2 normalized intensity.

For “AGCACCTGAAGAATTTGGACTTTGCACTAAGCCTAGGGAGATTAGAGTATCGGTCGA”, the binding signal was 8.43 log2 normalized intensity.

Regarding “CCCAGGTACGGAGGACAGCCACCCGTGCTTGCCTAGGGAGATTAGAGTATCGGTCGA”, the binding signal turned out to be -0.928 log2 normalized intensity.

For “CTGCAGTGTGACCTTTGCCTTCTTGACATCGCCTAGGGAGATTAGAGTATCGGTCGA”, the binding signal was determined as 5.94 log2 normalized intensity.

Take “TTAAATCCTATCCTAGGGTTAAAGTCTACAGCCTAGGGAGATTAGAGTATCGGTCGA”: the binding signal was determined as 4.31 log2 normalized intensity.

For “TGGAGCATGACCCTTTGCAGGTGGGAGAGGGCCTAGGGAGATTAGAGTATCGGTCGA”, the binding signal came to 0.139 log2 normalized intensity.

Take “CTGGACTTTCCTTTGTTGGGAGACTTTTTAGCCTAGGGAGATTAGAGTATCGGTCGA”: the binding signal was found to be 1.63 log2 normalized intensity.

Consider “GTAATGACATGCAGTATGGGGACTTTGGACGCCTAGGGAGATTAGAGTATCGGTCGA”, for which the binding signal worked out at 5.99 log2 normalized intensity.

For the sequence “TTACTCATGTGGTCCTAAGACTAACCTTTGGCCTAGGGAGATTAGAGTATCGGTCGA”, the binding signal stood at 3.37 log2 normalized intensity.
